Among the data in PubChem BioAssay (Tox21) are activity change, negative = cytotoxicity and Potency values, retold here.

SMILES strings stand for the structures. Records with an inconclusive call do not appear. A call without a number means that no potency is given here. Values without a mark were called inactive. Calls of active or inactive are those of the source. Calls follow the shape of the dose curve; as a rule, active = well fitted cell-killing curve with a large enough effect in the repeat runs; inconclusive = weak or mixed curves, or effect the other way; inactive = flat fitted curve, though single readings scatter.
Potency is read from the fitted curve at half-maximal effect.

The nature of the experiment: qHTS assay to identify small molecule antagonists of the constitutive androstane receptor (CAR) signaling pathway - cell viability counter screen (AID 1224837). Also: nearly all actives have a fitted effect of over 45% in size. The following applies: HepG2-CYP2B6-hCAR viability, CellTiter-Fluor, 23 h, co-treated with 50 nM CITCO; series mostly up to 92.4 µM. The source says:
National Center for Advancing Translational Sciences [NCATS]
NIH Chemical Genomics Center [NCGC]
U.S. Environmental Protection Agency [EPA]
National Institutes of Environmental Health Sciences [NIEHS]
National Toxicology Program [NTP]
U.S. Food and Drug Administration [FDA]
The constitutive androstane receptor (CAR) is a nuclear receptor which regulates multiple drug metabolizing enzymes (DMEs) and transporters. Activating CAR will generally increase the transcription and subsequent translation of CYP2B6 and CYP3A4. These two DMEs represent about 50% of the drug metabolizing potential in the body. When CAR is deactivated, the metabolizing potential in the body will decrease, subsequently increasing the toxicity in the body or lowering the therapeutic potential of a pro-drug. Recently, there have also been studies performed indicating CARs role in energy metabolism and cancer therapy. Therefore, inhibiting CARs activity could have a potential effect on diabetes and cancer. Identifying environmental toxins and compounds which modulate CAR, through the use of the Tox21 10K compound collection, will be an important step in determining the toxicity and potential therapeutic effects these factors will have on the human body. To differentiate true CAR antagonists from cytotoxic substances, the assay is multiplexed with a cell viability assay.
Tox21 Assay Protocol Summary:
A double-stable (hCAR and CYP2B6-2.2kb) transfected cell line, derived from human hepatoma (HepG2) cells, was utilized for the duration of the quantitative high-throughput screens. The HepG2-CYP2B6-hCAR cells were dispensed at 2500 cells/4 uL/well in 1536-well white solid bottom plates using a Multidrop Combi. After the assay plates were incubated at 37 C/5% CO2 for 4 hrs, 23 nL of compounds at 15 concentrations (from 5-48 columns) or positive control (from 1 to 4 columns) were transferred to the assay plates using a Pintool station. One uL of CITCO (final concentration = 50 nM) was added, using a Flying Reagent Dispenser, inside each well. After a 23 hr incubation period at 37 C/5% CO2, 1 uL of CellTiter-Fluor reagent was added into each well of the assay plates using a Flying Reagent Dispenser. The fluorescence intensity in the plates was then measured using a ViewLux plate reader.
For `CCCCNc1ccc(NCCCC)c2c1C(=O)c1ccccc1C2=O`, the activity change, negative = cytotoxicity is 5.61% [at 19 µM].

On to `c1ccc(-c2nc3ccccc3[nH]2)cc1`, for which the Potency result is “inactive”.

`N#Cc1ccc(C/C(=N/NC(=O)Nc2ccc(OC(F)(F)F)cc2)c2cccc(C(F)(F)F)c2)cc1`: the Potency result is “inactive”.

For the compound `O=C(N[C@H](CO)[C@H](O)c1ccc([N+](=O)[O-])cc1)C(Cl)Cl`, the Potency entry was “inactive”.

`O=C1CCC(=O)N1`: the Potency entry is “inactive”.

As to `N#CCCOCCC#N`, the Potency entry was “inactive”.

Take `CO[Si](OC)(c1ccccc1)c1ccccc1`: the Potency result is “inactive”.

In the case of `CCc1c(C)cc(N)c(CC)c1N`, the Potency entry is “inactive”.

For the compound `CN1CCN(CCCN2c3ccccc3Sc3ccc(C(F)(F)F)cc32)CC1`, the Potency result was “inactive”.

For the compound `CCN(CCC#N)c1ccc(N=Nc2ccc([N+](=O)[O-])cc2)cc1`, the Potency result was “inactive”.

As for `CCOc1ccc([N+](=O)[O-])cc1`, the Potency result was “inactive”.

Consider `CC(=O)CC(N)=O`, for which the Potency result was “inactive”.

On to `CCOC(=O)[C@H](O)[C@@H](O)C(=O)OCC`, for which the Potency result is “inactive”.

Regarding `O=c1cc[nH]cc1`, the Potency result was “inactive”.

`C=CC(C)(C)O`: the Potency entry is “inactive”.

`Nc1c(Br)cc([N+](=O)[O-])cc1Br`: the Potency entry was “inactive”.

With `C=CCc1cc(S(=O)(=O)c2ccc(O)c(CC=C)c2)ccc1O`, the Potency entry is “inactive”.

For `NC(=O)c1ccccc1Cl`, the Potency entry is “inactive”.

As to `c1ccc2occc2c1`, the Potency result is “inactive”.

With `CCNc1nc(NC(C)(C)C)nc(OC)n1`, the Potency entry was “inactive”.

For the compound `Clc1ccc2c(Cl)ccnc2c1`, the Potency result is “inactive”.

As for `C=C[Si](C)(C)Cl`, the activity change, negative = cytotoxicity is -8.76% [at 8.39 µM].

As for `Nc1cc([N+](=O)[O-])ccc1Cl`, the Potency entry is “inactive”.

Consider `O=[N+]([O-])c1ccc(CO)cc1`, for which the Potency result is “inactive”.

Regarding `CCc1cccc(CC)c1`, the Potency result was “inactive”.

`O=C(Cl)c1ccc(Cl)cc1Cl`: the Potency entry was “inactive”.

In the case of `C=C1CC[C@H]2O[C@]2(C)CC[C@@H]2[C@@H]1CC2(C)C`, the Potency result was “inactive”.

In the case of `Nc1ccc(Oc2cccc(Oc3ccc(N)cc3)c2)cc1`, the Potency result is “inactive”.

As to `CC/C=C\C/C=C\C/C=C\CCCCCCCC(=O)OC`, the Potency result is “inactive”.

Take `COc1cc(OC)nc(NC(=O)NS(=O)(=O)Nc2ccccc2C(=O)N(C)C)n1`: the Potency result was “inactive”.

As for `ClC(c1ccccc1)(c1ccccc1)c1ccccc1`, the Potency entry is “inactive”.

As to `Cc1cc(F)ccc1-c1cc(N2CC[C@@H](O)[C@H]2CO)ncc1N(C)C(=O)C(C)(C)c1cc(C(F)(F)F)cc(C(F)(F)F)c1`, the Potency entry was “inactive”.

`C=Cc1ccncc1`: the Potency result is “inactive”.

With `NCc1ccco1`, the Potency result was “inactive”.

In the case of `CCC(C)(C)c1ccc(CC(C)CN2C[C@@H](C)O[C@@H](C)C2)cc1` (stereo not given in full), the Potency entry was “inactive”.

For `N#Cc1nc(Cl)c(Cl)c(Cl)c1Cl`, the Potency is 27.3 µM (active).

With `CCOc1nc(F)cc2nc(S(=O)(=O)Nc3c(Cl)cccc3C(=O)OC)nn12`, the Potency result is “inactive”.

As to `C/C=C/C(=O)OCC(C)C`, the Potency result is “inactive”.

In the case of `Cn1c(=O)[nH]c2ncn(C)c2c1=O`, the Potency result was “inactive”.

As to `SC1CCCCC1`, the Potency entry was “inactive”.
